The target in test [1] is Cellular tumor antigen p53 (Homo sapiens) (UniProt P04637). Briefly: Primary qHTS for small molecule compounds that upregulate eGFP-tagged delta133p53alpha (in N-terminal) cells. (AID 2060322). Also: nearly all actives have a fitted effect of over 75% in size. Also: potency is read from the fitted curve at half-maximal effect.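 As to activation: cells pre-induced with doxycycline then dosed without doxycycline; series mostly up to about 56 µM; 0% = DMSO vehicle and 100% = reference activator.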 As to conditions: NCI-H358 eGFP-delta133p53alpha fluorescence, 24 h; activation: stronger effect = higher value. The essentials: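 NCI-H358 cells pre-induced 24 h with 10 ng/ml doxycycline for eGFP-delta133p53alpha, plated dox-free and exposed 24 h at 37C to titrated compounds. Fixed, Hoechst-stained; gated GFP peak intensity by laser scanning cytometry, normalized to DMSO (0%) and 57.5 uM 5-azacytidine (100%).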
Chain of Cellular tumor antigen p53 (Homo sapiens) (P04637 whole entry, looked up): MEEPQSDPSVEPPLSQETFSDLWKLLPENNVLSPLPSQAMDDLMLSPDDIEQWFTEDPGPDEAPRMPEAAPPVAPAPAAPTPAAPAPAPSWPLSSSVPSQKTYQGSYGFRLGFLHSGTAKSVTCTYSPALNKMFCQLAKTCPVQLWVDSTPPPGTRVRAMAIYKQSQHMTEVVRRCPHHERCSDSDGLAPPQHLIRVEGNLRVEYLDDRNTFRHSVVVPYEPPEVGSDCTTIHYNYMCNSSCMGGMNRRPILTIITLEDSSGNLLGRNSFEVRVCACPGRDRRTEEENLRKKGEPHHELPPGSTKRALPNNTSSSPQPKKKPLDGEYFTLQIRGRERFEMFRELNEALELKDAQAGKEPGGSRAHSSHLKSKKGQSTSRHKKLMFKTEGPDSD

The target of test [2] is Aldehyde dehydrogenase, mitochondrial (Homo sapiens) (UniProt P05091). The test can be described thus: qHTS for Inhibitors of the Aldehyde Dehydrogenase Family (ALDH2) Confirmatory screens (AID 2061303; active = well fitted inhibition curve with a large enough effect; title and protocol of this record describe different tests; also: % is scaled to controls: 0 for no effect and ±100 for the full control effect; nearly all actives have a fitted effect of over 45% in size).
Test [3] is described as follows: qHTS for Inhibitors of the Aldehyde Dehydrogenase Family (ALDH1A2, ALDH1A3, ALDH2, ALDH3A1) (AID 2061307). Also: % is scaled to controls: 0 for no effect and ±100 for the full control effect; nearly all actives have a fitted effect of over 50% in size. In general terms: qHTS replaces the single test concentration by a dilution series.
Test [4] concerns the target Aldehyde dehydrogenase, mitochondrial (Homo sapiens) (UniProt P05091). The test can be described thus: qHTS for Inhibitors of the Aldehyde Dehydrogenase Family (ALDH2) Primary screen (AID 2061308).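 Also: plate controls were vehicle for no effect and reference inhibitor for full effect; nearly all actives have a fitted effect of over 55% in size.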
The target of test [5] is Retinaldehyde dehydrogenase 3 (Homo sapiens) (UniProt P47895). The test can be described thus: qHTS for Inhibitors of the Aldehyde Dehydrogenase Family (ALDH1A3) Confirmatory screens (AID 2061311). Also: nearly all actives have a fitted effect of over 60% in size. Also: potency is read from the fitted curve at half-maximal effect.
For test [6] the target is unchanged. Briefly: qHTS for Inhibitors of the Aldehyde Dehydrogenase Family (ALDH1A3) Validation screen (AID 2061312). Also: % is scaled to controls: 0 for no effect and ±100 for the full control effect; nearly all actives have a fitted effect of over 45% in size.
Test [7] has as its target Retinal dehydrogenase 2 (Homo sapiens) (UniProt O94788). Briefly: qHTS for Inhibitors of the Aldehyde Dehydrogenase Family (ALDH1A2) Confirmation screens (AID 2061314). Also: nearly all actives have a fitted effect of over 65% in size.
Test [8] addresses Retinaldehyde dehydrogenase 3 (Homo sapiens) (UniProt P47895). Briefly: qHTS for Inhibitors of the Aldehyde Dehydrogenase Family (ALDH1A3) Primary screen (AID 2061315). Also: potency is read from the fitted curve at half-maximal effect.
Test [9] deals with Aldehyde dehydrogenase 1A1 (Homo sapiens) (UniProt P00352). Briefly: qHTS for Inhibitors of the Aldehyde Dehydrogenase Family (ALDH1A1) Confirmatory screens (AID 2061316). Also: nearly all actives have a fitted effect of over 65% in size.
Test [10] concerns the target Aldehyde dehydrogenase, mitochondrial (Homo sapiens) (UniProt P05091). Briefly: qHTS for Inhibitors of the Aldehyde Dehydrogenase Family (ALDH2) Validation screens (AID 2061302; active = well fitted inhibition curve with a large enough effect; title and protocol of this record describe different tests;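 also: plate controls were DMSO vehicle for no effect and maximal DPI positive control response for full effect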).
Test [11] can be described thus: BET inhibitor-based combinations targeting novel dependencies in MECOM-rearranged (r) AML: SET-2 cell line (AID 2202231). Also: nearly all actives have a fitted effect of over 35% in size. Also: potency is read from the fitted curve at half-maximal effect.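 As to viability: plate controls were DMSO treated cells for no effect and wells without cells for full effect.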 As to conditions: SET-2 AML cells viability, CellTiter-Glo luminescence, 48 h; viability: stronger effect = lower value, concentration not given here. The essentials: (§1)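 Viability of cells (500 per well) is scored by luminescent CellTiter-Glo at 48 hr post-dosing. Eleven-point titrations are normalized to DMSO and empty controls and reduced to AUC values.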
On the technique in general: ATP-based viability assays read luminescence as a measure of living cells.

Test [12] is described as follows: BET inhibitor-based combinations targeting novel dependencies in MECOM-rearranged (r) AML: OCI-AML3 cell line (AID 2202232). Also: nearly all actives have a fitted effect of over 35% in size. Also: potency is read from the fitted curve at half-maximal effect. The note with it: Potency: OCI-AML3 viability. The essentials: as §1
Test [13] can be described thus: BET inhibitor-based combinations targeting novel dependencies in MECOM-rearranged (r) AML: MV-4-11 cell line (AID 2202233). Also: nearly all actives have a fitted effect of over 45% in size. Also: potency is read from the fitted curve at half-maximal effect. The essentials:
(§2)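 Using pin-tool transfer, drugs were added in 11 doses to cells (500/well), incubated 48 hr, and assessed with CellTiter-Glo. Z-AUC is a mean-centring transformation applied separately to each screened line.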

Test [14] is described as follows: BET inhibitor-based combinations targeting novel dependencies in MECOM-rearranged (r) AML: HNT-34 cell line (AID 2202234). Also: nearly all actives have a fitted effect of over 35% in size. Also: potency is read from the fitted curve at half-maximal effect. The essentials: as §2
The nature of test [15]: BET inhibitor-based combinations targeting novel dependencies in MECOM-rearranged (r) AML: UCSD-AML1 cell line (AID 2202235). Also: nearly all actives have a fitted effect of over 40% in size. Also: potency is read from the fitted curve at half-maximal effect. The essentials:
as §2

Test [16] in a line: BET inhibitor-based combinations targeting novel dependencies in MECOM-rearranged (r) AML: AML-191 cell line (AID 2202236; also: nearly all actives have a fitted effect of over 35% in size; also: potency is read from the fitted curve at half-maximal effect). The essentials:
as §1

Test [17] in a line: BET inhibitor-based combinations targeting novel dependencies in MECOM-rearranged (r) AML: AML-194 cell line (AID 2202237;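 also: plate controls were vehicle wells for no effect and wells without cells for full effect; nearly all actives have a fitted effect of over 40% in size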). The essentials: as §1

“And” between values parts separate entries of the source, which are not always exact repeats. Identical values can stand only once. Results filed as inconclusive are left out. Values without a mark were called inactive. The source made the active and inactive calls. Unless noted, calls follow the shape of the dose curve; as a rule, active = well fitted curve in the direction sought with a large enough effect; inconclusive = small, poorly fitted or top-dose-only effect, or another doubt; inactive = no such curve, though single readings can be large; an effect the other way counts as inactive or inconclusive.

For the compound `O=c1[nH]c2cccc(N3CCN(Cc4ccc(-c5ccccc5)cc4)CC3)c2o1`, the activation in test [1] was -3.82%. Also, the Potency entry in test [2], in test [3], in test [4], in [5], in test [6] and in [7] was “inactive” in each case. Besides, the Potency entry in test [8] and in test [9] was “inactive” throughout.

As for `C#CC(=O)N(c1ccc(OC)cc1OC)C(C(=O)NCC(=O)OCC)c1cccs1` (stereo unspecified), in test [1], the Potency was 7.57 µM (active). For the same compound, the Potency result in [2] and in test [3] was “inactive” in each case.

For `COc1cc(CC2COC(c3ccc(OC4OC(CO)C(O)C(O)C4O)c(OC)c3)C2CO)ccc1O` (stereo unspecified), the activation in test [1] is -20.6%. In addition, the Potency entry in [2], in test [3], in test [4] and in test [7] was “inactive” each time. For the same compound, the Potency was 11 µM (active) in test [5] and 8.91 µM (active) in test [8].

In general, viability refers to a read-out of living cells in per cent, often relative to untreated cells. As for `CCCNCC(O)COc1ccccc1C(=O)CCc1ccccc1` (stereo unspecified), in test [1], the activation was 15% and -5.02% and 3.52%. Further, the Potency result in [10] and in [6] was “inactive” throughout. Further, the viability in [11] was 84.2%.

As for `Cc1cc(Cl)ccc1COc1ccnn1-c1cc(C(=O)O)ccn1`, the activation in test [1] was 5.67%. In addition, the Potency result in [2], in test [3], in test [4], in [5], in test [7] and in test [8] was “inactive” each time.

`OCCN1CCN(CCCN2c3ccccc3Sc3ccc(C(F)(F)F)cc32)CC1`: the activation in [1] is 21.2% and 6.21% and -4.78%. The Potency entry in test [10] and in test [15] was “inactive” in each case. For the same compound, the Potency in test [11] was 20.9 µM (active); in test [12], 18.6 µM (active); in test [13], 18.6 µM (active); in test [14], 18.6 µM (active); in test [16], 29.5 µM (active).

For the compound `COc1ccc(CCC(=O)c2c(O)cc(O[C@@H]3O[C@H](CO)[C@@H](O)[C@H](O)[C@H]3O[C@@H]3O[C@@H](C)[C@H](O)[C@@H](O)[C@H]3O)cc2O)cc1O`, in test [1], the activation was 8.33%. Also, the Potency result in test [2], in [3] and in test [4] was “inactive” throughout.

For `NC(Cc1c[nH]c2ccccc12)C(=O)NC(CCC(=O)O)C(=O)O` (stereo unspecified), the activation in test [1] is -0.955%. The Potency result in test [2], in [3], in [4], in [5], in [6] and in test [7] was “inactive” each time. Besides, the Potency result in [8] and in [9] was “inactive” each time.

With `O=C(Nc1cc(C(F)(F)F)cc(C(F)(F)F)c1)c1cnc(Cl)nc1C(F)(F)F`, in test [1], the Potency was 30.1 µM (active). In addition, the Potency result in test [2], in test [3], in [4], in test [5], in test [6] and in test [7] was “inactive” throughout. The Potency entry in [8] and in test [9] was “inactive” in each case.

Regarding `COC(=O)[C@]1(Cc2ccc(O)c(CC=C(C)C)c2)OC(=O)C(O)=C1c1ccc(O)cc1`, the activation in [1] is 1.53%. The Potency result in [2], in test [3], in test [4] and in test [7] was “inactive” each time. The Potency in [5] was 12.3 µM (active).

Consider `NCCCCCC(=O)O`, for which the activation in test [1] was 2.82% and -3.41%. Further, the Potency entry in test [10], in test [6], in test [14], in test [15], in test [16] and in [17] was “inactive” in each case. For the same compound, the viability in [11] is 112%.

As to `CC(C)(CC(=O)N1CCCC1)NCC(=O)N1C[C@@H](F)C[C@H]1C#N`, the activation in test [1] was 0.333%. The Potency entry in test [2], in [3], in test [4], in test [5], in [7] and in [8] was “inactive” each time. Further, the Potency result in test [9] is “inactive”.

On to `CC/C=C\[C@H](O)[C@H](O)C1=C(C)C(=O)[C@]2(O1)C(=O)N[C@@](O)(C(=O)c1ccccc1)[C@@H]2O`, for which the activation in [1] is -14.5%. In addition, the Potency entry in test [2], in test [3], in test [4], in test [5], in test [7] and in test [8] was “inactive” each time.

With `C1COC(NC(C2CC2)C2CC2)=N1`, the activation in test [1] was 11% and 4.18%. Further, the Potency result in [10], in [6], in test [12], in test [13], in [14] and in test [15] was “inactive” throughout. The Potency entry in test [16] and in [17] was “inactive” in each case. In addition, the viability in test [11] was 117%.

`Nc1nc2ccc(OC(F)(F)F)cc2s1`: the activation in test [1] was -8.55% and 47.5%. Also, the Potency result in [10] and in test [6] was “inactive” each time. Further, in [11], the viability was 89.4%. The Potency in [13] is 23.5 µM (active); in [14] it was 16.6 µM (active); in [15], 26.3 µM (active).

Take `Fc1ccc(-c2nc(C3CCNCC3)sc2-c2ccnc(NC3CC3)n2)cc1`: the Potency in [1] was 26.9 µM (active). Besides, the Potency result in [2], in test [3], in test [4], in [5], in test [7] and in test [8] was “inactive” throughout. Further, the Potency result in test [9] is “inactive”.

As to `COc1cc2nc(N3CCCC3)nc(NCCCCCN3CCCC3)c2cc1OC`, the Potency in [1] is 30.6 µM (active). In addition, the Potency result in [2], in [3], in [4], in test [6], in test [7] and in test [8] was “inactive” in each case.

Values taken from PubChem BioAssay (NCATS).
